Most compounds without a hit are left out; they make up all but 12% or so of the library.
L3MBTL1 block – inhibitors of human L3MBTL1; AlphaScreen L3MBTL1–H3K9me1 peptide binding; Q9Y468; 0.66% of 230,000 active; AID 485360; Potency, µM (titrated, usually from 57.1 µM), actives largely listed as inhibitors; also: nearly all actives have a fitted effect of over 60% in size
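AlphaScreen assay: L3MBTL1 (50 nM final) was preincubated 30 min at room temperature with biotinylated H3(1-15)K9me1 peptide (75 nM final), then 30 min with library compounds; streptavidin donor and nickel chelate acceptor beads (10 ug/mL final) added, 30 min dark.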
HP1b binding inh – HP1-beta chromodomain-methylated histone interaction inhibition; P83916; AlphaScreen HP1-beta / biotin-H3K9me3 peptide binding; Potency, µM (series often up to 114 µM), most hits filed as inhibitors; 0.56% of 390,000 active; also: nearly all actives have a fitted effect of over 70% in size
Target sequence (P83916 whole entry, looked up): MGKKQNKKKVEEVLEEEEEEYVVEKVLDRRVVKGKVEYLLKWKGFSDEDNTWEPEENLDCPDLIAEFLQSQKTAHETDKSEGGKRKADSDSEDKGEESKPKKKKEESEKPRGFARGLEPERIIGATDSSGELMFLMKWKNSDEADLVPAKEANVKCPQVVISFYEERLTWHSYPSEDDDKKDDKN
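HP1-beta protein (50 nM final) preincubated 30 min at room temperature with biotinylated H3(1-18)K9me3 peptide (50 nM) in PBS pH 7.4, 0.01% Tween-20, then compound added for 30 min. AlphaScreen streptavidin donor/nickel chelate acceptor beads (10 ug/mL final), 30 min dark, luminescence read.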
BAZ2B block – blocks human BAZ2B. Potency, µM (top dose mostly 114 µM), hits mostly inhibitors. AlphaScreen BAZ2B-H3K14Ac peptide displacement. 4.4% of 360,000 active. Q9UIF8; also: nearly all actives have a fitted effect of over 60% in size
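Protein-peptide AlphaScreen: BAZ2B 50 nM, b-H3K14Ac 50 nM, 1x PBS pH 7.4 + 0.01% Tween-20. Preincubation 30 min RT; cpd 30 min RT (top 110 uM); beads 20 min RT, light-protected.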
G9a inh – blocks human histone lysine methyltransferase G9a. Q96KQ7. 8.8% of 350,000 active. AID 504332. G9a H3K9 monomethylation, AlphaScreen, 2 h. Potency, µM (highest dose often 102 µM), usual class: inhibitors; also: nearly all actives have a fitted effect of over 75% in size
Target sequence (Q96KQ7 913-1193 limits assumed): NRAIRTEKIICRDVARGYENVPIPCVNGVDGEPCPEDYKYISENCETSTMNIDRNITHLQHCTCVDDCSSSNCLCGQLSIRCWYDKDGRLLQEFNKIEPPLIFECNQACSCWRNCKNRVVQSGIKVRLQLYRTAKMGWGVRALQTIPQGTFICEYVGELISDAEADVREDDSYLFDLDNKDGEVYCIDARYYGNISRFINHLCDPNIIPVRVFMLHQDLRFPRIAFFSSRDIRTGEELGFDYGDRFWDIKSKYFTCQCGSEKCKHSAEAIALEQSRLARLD
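G9a (20 nM) preincubated 15 min RT with compounds, then 500 nM biotinylated H3K9 peptide and 20 uM SAM added; 2 h RT reaction. Monomethyl-H3K9 product detected by AlphaScreen with anti-H3K9me1 antibody, streptavidin donor and anti-rabbit IgG acceptor beads.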
Sfp PPTase inh – Sfp phosphopantetheinyl transferase inhibition. Q9F4F7. Biochemical Sfp PPTase activity, qHTS. Potency, µM, most hits filed as inhibitors. 3.5% of 310,000 active. AID 1490;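 also: the enzyme is Sfp with the accession as filed and its product quenches rhodamine fluorescence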
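Reaction rates are the 30-min fluorescence difference (ex 525, em 598 nm) in wells containing 15 nM Sfp, 5 uM rhodamine-CoA and 12.5 uM BHQ-2-YbbR at pH 7.6 with 10 mM MgCl2.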
JMJD2A Tudor – JMJD2A Tudor domain (human) inhibition. O75164. AlphaScreen JMJD2A-Tudor / H3K4me3 peptide binding. Potency, µM (titrated, usually from 114 µM), usual class: inhibitors. 4.4% of 390,000 active. AID 504339; also: nearly all actives have a fitted effect of over 50% in size
Large screens that a line does not name were inactive; ! = repeats disagree. Calls follow the shape of the dose curve; as a rule, active = well fitted curve in the direction sought with a large enough effect; inconclusive = small, poorly fitted or top-dose-only effect, or another doubt; inactive = no such curve, though single readings can be large; an effect the other way counts as inactive or inconclusive.

COc1cc(OC)cc(-c2nnc(SCC(=O)N3CCC(C)CC3)o2)c1	G9a inh 22µM (no result: L3MBTL1 block, Sfp PPTase inh)
Fc1ccc(-c2ncc3ccccn23)cc1	none
Cc1ccc(C)c(NC(=O)CN(C)C(=O)CSCc2c(C)noc2C)c1	G9a inh 32µM (no result: Sfp PPTase inh)
Cn1c(N)c(C(=O)COC(=O)c2cc(-c3ccccc3)nc3ccccc23)c(=O)n(Cc2ccccc2)c1=O	G9a inh inconclusive
CC(=O)c1cccc(NC(=O)CSC(=O)c2ccccc2)c1	G9a inh 20µM
COC(=O)c1ccccc1NC(=O)Cc1nc(-c2ccccc2)sc1-c1ccc(C)cc1	G9a inh 45µM
O=C(NC(Cc1ccccc1)C(=O)N1CCN(c2ccccc2O)CC1)c1ccccc1 (stereo unspecified)	G9a inh 50µM (no result: Sfp PPTase inh)
COc1ccc(-n2cc(C(=O)NC(C)c3ccccc3)c3ccccc3c2=O)cc1 (stereo unspecified)	G9a inh inconclusive, JMJD2A Tudor inconclusive (no result: L3MBTL1 block, Sfp PPTase inh)
CCN1CCN(c2ncc3c(n2)CCN(Cc2ccccc2C)C3)CC1	JMJD2A Tudor inconclusive (no result: L3MBTL1 block, Sfp PPTase inh)
O=C(N/N=C/c1cccc(O)c1)c1ccc(-n2cnnn2)cc1	none (no result: Sfp PPTase inh)
O=C(NCCCn1ccnc1)/C(=C/c1ccco1)NC(=O)c1cccs1	BAZ2B block 79.4µM, G9a inh inconclusive (no result: L3MBTL1 block)
COCCNC(=O)NC(=O)COC(=O)c1ccc2[nH]c3c(c2c1)CCCC3	none (no result: L3MBTL1 block)
CC(C)(C)OC(=O)N1CCC(c2c(C(=O)NCCN3CCOCC3)cnn2-c2ccc(F)cc2)CC1	none (no result: L3MBTL1 block, Sfp PPTase inh)
COc1cc(N2CCCC2)c(OC)cc1/C=C(/C#N)c1cccc(F)c1	HP1b binding inh inconclusive, BAZ2B block 22µM, G9a inh inconclusive, Sfp PPTase inh inconclusive, JMJD2A Tudor 20µM (no result: L3MBTL1 block)
CCN(CC(=O)Nc1ccccc1OC)CC(=O)Nc1ccccc1-c1ccccc1	HP1b binding inh inconclusive, BAZ2B block 28µM, G9a inh 50µM, Sfp PPTase inh 35µM, JMJD2A Tudor 2.2µM (no result: L3MBTL1 block)
O=c1c2ccccc2c(/C=N/n2cnnc2)c(O)n1-c1ccccc1F	BAZ2B block inconclusive, G9a inh 71µM, JMJD2A Tudor inconclusive
O=C(N/N=C\c1ccc([N+](=O)[O-])o1)c1cncc(Br)c1	none (no result: L3MBTL1 block)
COc1cccc(NC(=S)N(Cc2ccc(Cl)cc2)Cc2ccc(C(=O)O)cc2)c1	G9a inh 50µM (no result: L3MBTL1 block)
O=C(Nc1cc(F)ccc1F)N1CCC(CN2CCOCC2)CC1	none (no result: L3MBTL1 block, Sfp PPTase inh)
O=C(Nc1nc(NC(=O)c2ccco2)n(-c2ccccc2)n1)c1ccccc1	BAZ2B block 44.7µM
CN1CCSc2ccc(C(=O)NCc3ccccc3F)cc21	G9a inh 11µM
Nc1ccccc1N=Nc1ccccc1N	L3MBTL1 block 8.91µM, HP1b binding inh inconclusive, BAZ2B block 3.16µM, G9a inh 14.1µM, JMJD2A Tudor 2.82µM
CCOC(=O)c1cc(OC(=O)c2cc(OC)c(OC)c(OC)c2)n(-c2ccccc2)n1	none (no result: L3MBTL1 block, Sfp PPTase inh)
COc1cccc(NC(=O)CN(C)C(=O)c2ccccc2OCc2c(C)noc2C)c1	G9a inh 7.94µM (no result: Sfp PPTase inh)
CC(C)(C)OC(=O)N1CCCC1C(=O)O (stereo unspecified)	none
Cc1ccccc1NC(=O)C1Cc2ccccc2CN1C(=O)c1ccco1 (stereo unspecified)	G9a inh inconclusive, Sfp PPTase inh inconclusive (no result: L3MBTL1 block)
COc1ccc(-n2c(-c3ccc(C)cc3)cc3c2CC(C)(C)CC3=O)c(OC)c1	HP1b binding inh inconclusive, BAZ2B block 14µM, G9a inh 13µM, JMJD2A Tudor 18µM (no result: L3MBTL1 block, Sfp PPTase inh)
O=S(=O)(c1ccccc1C(F)(F)F)N1CCN(c2nc(-c3cccs3)nc3ccccc23)CC1	none (no result: L3MBTL1 block, BAZ2B block, G9a inh, Sfp PPTase inh)
Nc1cc(C(F)(F)F)ccc1NCCc1ccccn1	HP1b binding inh inconclusive, BAZ2B block inconclusive, JMJD2A Tudor inconclusive (no result: L3MBTL1 block)
Cc1ccc(/C=N/Nc2ccc3c(C(F)(F)F)cc(C(F)(F)F)nc3n2)cc1	G9a inh inconclusive
COc1cc(Cl)c(C)cc1NC(=O)COC(=O)CCc1nc2ccccc2c(=O)[nH]1	G9a inh 12.6µM (no result: Sfp PPTase inh)

Assay outcomes: PubChem, National Center for Advancing Translational Sciences (NCATS)
